Source: PubChem
An excerpt weighted towards active compounds, which were near 18% of everything screened.
IL-1B inflam inh: blocks inflammasome-driven IL-1 beta release; AID 743279; activity change, % at 57.5 µM; 4.7% of 360,000 active; THP-1 LPS/ATP IL-1B secretion, AlphaLISA, 16 h; active compounds read low; in the data active = activity change below about -50%; inconclusive = mostly about -30% to -49%; also: % is scaled to controls: 0 for no effect and ±100 for the full control effect
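THP-1 cells pretreated 1 hr with compounds (up to 57.5 uM final), then stimulated with LPS (250 ng/mL final) plus ATP (1.25 mM final); secreted IL-1B measured by AlphaLISA after 16 hr, decreased signal indicating inhibition.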
TDP1 inh: TDP1 (human) enzyme inhibition; Q9NUW8; recombinant TDP1, AlphaScreen DNA substrate cleavage; Potency, µM (series often up to 130 µM), for the others: at the top dose activity change, negative = inhibition, actives largely listed as inhibitors; 0.28% of 350,000 active; also: potency is read from the fitted curve at half-maximal effect; % is scaled to controls: 0 for no effect and ±100 for the full control effect; nearly all actives have a fitted effect of over 40% in size
Target sequence (Q9NUW8 whole entry, looked up): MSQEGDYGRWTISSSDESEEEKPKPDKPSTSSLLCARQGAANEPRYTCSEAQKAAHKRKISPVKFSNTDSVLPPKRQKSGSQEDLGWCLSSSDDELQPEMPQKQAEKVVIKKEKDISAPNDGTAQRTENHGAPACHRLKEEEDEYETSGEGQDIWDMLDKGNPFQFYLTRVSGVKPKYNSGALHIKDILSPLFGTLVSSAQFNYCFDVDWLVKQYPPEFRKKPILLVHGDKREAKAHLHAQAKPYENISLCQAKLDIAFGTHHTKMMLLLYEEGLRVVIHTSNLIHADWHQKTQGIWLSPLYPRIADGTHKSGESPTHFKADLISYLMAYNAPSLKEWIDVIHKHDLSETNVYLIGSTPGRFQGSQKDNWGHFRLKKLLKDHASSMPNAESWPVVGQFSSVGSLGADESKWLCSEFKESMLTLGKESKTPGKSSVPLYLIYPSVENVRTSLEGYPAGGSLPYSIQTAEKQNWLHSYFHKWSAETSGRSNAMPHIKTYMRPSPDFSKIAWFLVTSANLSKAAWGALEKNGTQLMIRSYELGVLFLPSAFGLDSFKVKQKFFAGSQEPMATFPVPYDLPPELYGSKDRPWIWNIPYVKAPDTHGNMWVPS
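E. coli-derived human Tdp1, 1 nM final. Cpd preinc 15 min RT; substrate 15 nM final, 5 min RT; AS bead mix 10 ug/ml final, 10 min RT. Signal loss = tyrosine-FITC cleavage. No-enzyme wells = max signal.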
TGFb inhibitor: blocks TGF-b signaling; HepG2 CAGA-GFP TGF-b/SMAD3 reporter, GFP fluorescence, 18 h; TGF-beta stimulated, 500 pg/mL final; Potency, µM (highest dose often 46.1 µM), without a hit: top-dose activity, negative = inhibition, hits mostly inhibitors; 1.2% of 410,000 active; AID 588855; also: potency is read from the fitted curve at half-maximal effect; % is scaled to controls: 0 for no effect and ±100 for the full control effect; nearly all actives have a fitted effect of over 65% in size
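TGF-beta reporter screen: HEPG2 CAGA-GFP, 1% FBS, 500 pg/mL TGF-beta final, 18 h; per-cell GFP summed per well; curves fitted and categorized by class.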
TDP1 cell CPT: growth inhibition of DT40 Tdp1-/-;hTDP1 cells with camptothecin (screen for TDP1 inhibitors). chicken DT40 Tdp1-/-;hTDP1 cells + 20 nM CPT, ATP luminescence, 48 h. Potency, µM (doses to about 46.2 µM), inactives show at the top dose activity change, negative = growth inhibition, usual class: inhibitors. 12% of 420,000 active. AID 686979; also: potency is read from the fitted curve at half-maximal effect; % is scaled to controls: 0 for no effect and ±100 for the full control effect; nearly all actives have a fitted effect of over 55% in size
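Cell growth measured by CellTiter-Glo luminescence after a minimum 48 h, 37 C compound exposure with 20 nM CPT in Tdp1-knockout DT40 cells stably expressing hTDP1, seeded 400/well; qHTS titration format.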
DT40 TDP1 no CPT: qHTS for Inhibitors of human tyrosyl-DNA phosphodiesterase 1 (TDP1): qHTS in cells in absence of CPT. DT40 Tdp1-/- hTDP1 cells, no CPT, ATP luminescence, 48 h. Potency, µM (series often up to 46.2 µM), without a hit: top-dose activity change, negative = growth inhibition, actives largely listed as inhibitors. AID 686978, 2013. 15% of 420,000 active; also: potency is read from the fitted curve at half-maximal effect; % is scaled to controls: 0 for no effect and ±100 for the full control effect; nearly all actives have a fitted effect of over 55% in size
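Chicken DT40 Tdp1-/- cells stably complemented with human TDP1 were seeded at 400 cells/well with DMSO in place of 20 nM camptothecin. After compound pinning, cells grew at least 48 hr at 37 °C; viability read by CellTiter-Glo luminescence.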
HepG2 viability: counter-screen for TGF-b inhibitors: cytotoxicity in HepG2 cells. HepG2 CAGA-GFP viability, ATP luminescence, 18 h. Potency, µM (titrated, usually from 46.1 µM), without a hit: top-dose activity change, negative = cytotoxicity, actives largely listed as cytotoxic. 0.76% of 410,000 active; also: potency is read from the fitted curve at half-maximal effect
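CellTiter-Glo luminescence gave cytotoxicity after 18 hours at 37 degrees C. The cells were HepG2 CAGA-GFP in 1% FBS DMEM, stimulated with 500 pg/mL TGF-beta after compound addition. %Activity was normalised to no-cell wells (complete cell-killing) and DMSO (no toxicity), and curves were fitted and classified.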
* = called active by the depositor; ? = inconclusive; . = no result shown; ! = not active in a repeat; [ ] = remark or other dose. Unless noted, calls follow the shape of the dose curve; as a rule, active = well fitted curve in the direction sought with a large enough effect; inconclusive = small, poorly fitted or top-dose-only effect, or another doubt; inactive = no such curve, though single readings can be large; an effect the other way counts as inactive or inconclusive.

SMILES	IL-1B inflam inh	TDP1 inh	TGFb inhibitor	TDP1 cell CPT	DT40 TDP1 no CPT	HepG2 viability
CC(C)(C)n1ncc2c(=O)n(Cc3cc(Cl)ccc3Cl)cnc21	.	.	-7.5%	.	.	-5.5%
CCc1cccc(C)c1Nc1c(-c2cccc(O)c2)nc2nc(C)cc(C)n12	.	0.0%[12.3 µM]	?	?	?	-31.1%
COc1cc(F)c(C2=CC(=O)C[C@H](c3ccc(F)cc3)C2)cc1F	0.0	-1.8%	-3.5%	?	-17.2%	4.2%
COc1cc(CCN2C(=O)c3cccc4cccc(c34)C2=O)c(S(=O)(=O)N2CCC(C)CC2)cc1OC	-4.4	-0.6%	-18.8%	25.9µM*	2.59µM*	-13.6%
Cc1ccc(Cl)cc1NC(=O)C1CCN(c2nc3ccccc3n3cccc23)CC1	.	1.3%	0.0%	?	16.4µM*	-7.3%
CC[C@H]1OC(=O)[C@H](C)C(=O)[C@H](C)[C@@H](O[C@@H]2O[C@H](C)C[C@H](N(C)C)[C@H]2O)[C@](C)(OC)C[C@@H](C)C(=O)[C@H](C)[C@H]2N(CCCCn3cnc(-c4cccnc4)c3)C(=O)O[C@]12C	.	.	.	2.37µM*!	2.11µM*	.
Cc1ccc(NC(=O)COC(=O)c2ccc3c(c2)NC(=O)C2CCCN32)cc1 (stereo not given)	6.1	-1.0%	-2.8%	16.4µM*	?	-21.6%
O=C1S/C(=C\c2ccc(Cl)cc2)C(=O)N1CCn1cnnn1	-61.5*	2.6%	5.3%	-7.6%	?	-29.7%
COc1ccc(-c2csc3ncnc(Nc4cc(OC)cc(OC)c4)c23)cc1	.	3.8%	?	?	16.4µM*	-73.7%
CCOC(=O)N1CCc2c(sc(NCc3ccc(OC)c(Br)c3)c2C(=O)Nc2cc(OC)ccc2OC)C1	.	10.4%	0.0%	?	?	-19.7%
C(=N\Nc1nc2ccccc2[nH]1)/c1cccc2cccnc12	217.0	7.7%	?	2.59µM*	2.91µM*	-36.5%
COC1=CC(=O)C=C(OC)C1(O)CC(C)=O	0.5	.	-10.2%	4.11µM*	3.66µM*	-8.3%
CCN(CC)C(=O)c1cccc(-c2csc(C(C)(O)c3cccc(OC)c3)n2)c1 (stereo not given)	-15.0	.	?	18.4µM*	23.1µM*	-41.6%
COc1ccc(CCNS(=O)(=O)c2ccc(F)c(C(=O)Nc3ccc(Cl)cc3)c2)cc1OC	.	5.2%	?	29.1µM*	20.6µM*	-20.7%
CN1CCN(c2ncc3nc(-c4cc(F)cc(F)c4)c(=O)n(CCc4ccccc4)c3n2)CC1	.	.	.	8.4%	-20.8%	.
Clc1cccc(-c2nc(-c3ccccn3)no2)c1	13.3	1.0%	?	-20.7%	?	-36.4%
COc1cc(OC)c2c(-c3ccccc3)cc(=O)oc2c1C(CCN1CCCC(C)C1)c1ccc(N(C)C)cc1 (stereo not given)	-27.3	10.7%	?	?	20.6µM*	-60.2%
CCn1c2c(c(=O)n3ncc(C(=O)Nc4cc(Cl)ccc4C)c13)CN(Cc1ccc(OC)cc1)CC2	.	1.8%	-13.2%	?	20.6µM*	-36.2%
CCS(=O)(=O)c1ccc(C=NNc2nc3ccccc3o2)cc1	-25.4	.	-6.9%	?	23.1µM*	-26.6%
CCOC(=O)C1CCCN(C(=O)c2cc3cc(F)ccc3[nH]2)C1 (stereo not given)	29.0	.	-18.2%	?	?	-19.3%
Cc1cc(N2CCN(c3ccc(C(F)(F)F)cc3[N+](=O)[O-])CC2)c2ccccc2n1	-27.5	9.2%	10µM*	?	20.6µM*	-60.7%
COCCn1c(=O)[nH]c2cc(C(=O)N3CCN(c4cccc(Cl)c4)CC3)ccc2c1=O	-25.7	11.8%[0.0935 µM]	-28.7%	23.1µM*	9.2µM*	-10.7%
